Data on eleven compounds can be found in ChEMBL document CHEMBL3988442, “University of Dundee, Small-Polar-MMV Screening Library” (2021).

For some assays here: Potency and affinity values are given separately.

What all share (design): scale not given: direction of the effect not stated beside the values
For experiment [1], the target named is Protein translocase subunit SecA (Escherichia coli (strain K12)) (UniProt P10408). Briefly: Assay to Identify E. coli SecA ATPase Inhibitors. Format: functional. The following applies: 30 µM.
The target of experiment [2] is T1, Ubiquitin-activating enzyme e1, putative (Leishmania donovani (strain BPK282A1)) (UniProt E9BSI1).
T1 sequence (whole entry): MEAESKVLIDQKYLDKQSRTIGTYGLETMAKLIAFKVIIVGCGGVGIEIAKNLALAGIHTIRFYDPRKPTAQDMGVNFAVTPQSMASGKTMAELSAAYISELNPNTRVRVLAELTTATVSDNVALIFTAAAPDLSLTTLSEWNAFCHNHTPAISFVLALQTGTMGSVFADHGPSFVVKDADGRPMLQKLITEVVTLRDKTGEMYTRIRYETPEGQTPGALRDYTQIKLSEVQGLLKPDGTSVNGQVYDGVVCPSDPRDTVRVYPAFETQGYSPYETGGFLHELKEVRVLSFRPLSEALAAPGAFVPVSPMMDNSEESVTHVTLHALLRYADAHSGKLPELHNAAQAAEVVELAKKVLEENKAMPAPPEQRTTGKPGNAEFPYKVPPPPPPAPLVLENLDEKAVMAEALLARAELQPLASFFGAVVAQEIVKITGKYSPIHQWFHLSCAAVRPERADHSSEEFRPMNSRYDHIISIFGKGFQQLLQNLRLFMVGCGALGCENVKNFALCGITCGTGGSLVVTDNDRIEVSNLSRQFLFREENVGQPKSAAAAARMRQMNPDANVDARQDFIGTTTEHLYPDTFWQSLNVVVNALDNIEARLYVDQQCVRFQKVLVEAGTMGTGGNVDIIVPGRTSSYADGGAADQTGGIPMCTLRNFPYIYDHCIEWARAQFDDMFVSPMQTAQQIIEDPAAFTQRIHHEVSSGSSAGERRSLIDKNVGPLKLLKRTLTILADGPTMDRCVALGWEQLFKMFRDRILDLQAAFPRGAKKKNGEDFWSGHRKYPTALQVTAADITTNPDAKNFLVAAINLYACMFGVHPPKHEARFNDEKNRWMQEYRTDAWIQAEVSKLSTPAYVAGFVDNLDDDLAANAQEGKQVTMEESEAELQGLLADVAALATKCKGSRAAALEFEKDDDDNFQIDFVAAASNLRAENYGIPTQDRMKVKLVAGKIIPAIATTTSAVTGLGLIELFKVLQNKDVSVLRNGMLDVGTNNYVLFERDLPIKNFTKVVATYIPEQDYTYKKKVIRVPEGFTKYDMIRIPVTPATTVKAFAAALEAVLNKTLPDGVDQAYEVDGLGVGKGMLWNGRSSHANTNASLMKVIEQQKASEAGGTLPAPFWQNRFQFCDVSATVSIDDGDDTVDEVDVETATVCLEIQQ
Briefly: Leishmania donovani Ubiquitin Activating Enzyme (LdE1). In kind it is functional. To be noted: 30 µM.

Experiment [3] has as its target Sialic acid-binding Ig-like lectin 9 (Homo sapiens) (UniProt Q9Y336). Briefly: Hs-Siglec9 ALPHAscreen SOP 20170721. The following applies: 10 µM. A general note: Bead proximity is the source of the signal in Alpha formats.
Another experiment relates to Trypanosoma cruzi. Briefly: Trypanosoma cruzi phosphomannomutase and mannose-1-phosphate guanylyltransferase assay. To be noted: 10 µM. In kind it is functional.
For experiment [4], the target named is T2, Arginase-2, mitochondrial (Homo sapiens) (UniProt P78540).
T2 sequence (whole entry): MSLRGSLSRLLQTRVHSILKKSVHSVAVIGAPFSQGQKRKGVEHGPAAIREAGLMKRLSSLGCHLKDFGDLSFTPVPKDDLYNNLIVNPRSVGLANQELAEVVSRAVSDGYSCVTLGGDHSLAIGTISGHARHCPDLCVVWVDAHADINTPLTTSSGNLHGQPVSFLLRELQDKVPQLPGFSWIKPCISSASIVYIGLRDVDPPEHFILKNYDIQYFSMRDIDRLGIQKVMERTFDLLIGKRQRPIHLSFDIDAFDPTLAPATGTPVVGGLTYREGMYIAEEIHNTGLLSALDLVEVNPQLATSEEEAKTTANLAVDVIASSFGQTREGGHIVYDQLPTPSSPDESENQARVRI
In words: in vitro enzyme assay to detect the production of urea directly proportional to the activity of Arginase II. Note: in the data most compounds retested in dose-response had high values. In kind it is functional. The following applies: 33.3 µM.

In experiment [5] the target is T3, Proteasome subunit beta (Trypanosoma cruzi) (UniProt O96673).
T3 sequence (whole entry): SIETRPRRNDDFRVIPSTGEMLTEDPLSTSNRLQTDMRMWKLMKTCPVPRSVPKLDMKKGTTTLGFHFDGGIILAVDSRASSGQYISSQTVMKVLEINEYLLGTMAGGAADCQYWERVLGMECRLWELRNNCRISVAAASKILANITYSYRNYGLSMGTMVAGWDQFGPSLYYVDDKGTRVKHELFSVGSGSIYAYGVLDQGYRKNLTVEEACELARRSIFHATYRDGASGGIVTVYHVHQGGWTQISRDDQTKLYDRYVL
Briefly: Trypanosoma cruzi proteasome chymotrypsin-like activity (TcProtChymo) assay. Note: in the data most compounds retested in dose-response had high values. In kind it is functional. To be noted: 9.37 µM.

The species entered for another experiment is Homo sapiens. Briefly: To identify inhibition of the IFN signalling (Jak-Stat) pathway via expression of an eGFP reporter gene under the control of an IFN-stimulated response element (ISRE) containing MxA promoter. In kind it is functional. The following applies: 30 µM.
The target of experiment [6] is T4, Tyrosyl-tRNA synthetase, putative (Trypanosoma cruzi (strain CL Brener)) (UniProt Q4DSP6).
T4 sequence (whole entry): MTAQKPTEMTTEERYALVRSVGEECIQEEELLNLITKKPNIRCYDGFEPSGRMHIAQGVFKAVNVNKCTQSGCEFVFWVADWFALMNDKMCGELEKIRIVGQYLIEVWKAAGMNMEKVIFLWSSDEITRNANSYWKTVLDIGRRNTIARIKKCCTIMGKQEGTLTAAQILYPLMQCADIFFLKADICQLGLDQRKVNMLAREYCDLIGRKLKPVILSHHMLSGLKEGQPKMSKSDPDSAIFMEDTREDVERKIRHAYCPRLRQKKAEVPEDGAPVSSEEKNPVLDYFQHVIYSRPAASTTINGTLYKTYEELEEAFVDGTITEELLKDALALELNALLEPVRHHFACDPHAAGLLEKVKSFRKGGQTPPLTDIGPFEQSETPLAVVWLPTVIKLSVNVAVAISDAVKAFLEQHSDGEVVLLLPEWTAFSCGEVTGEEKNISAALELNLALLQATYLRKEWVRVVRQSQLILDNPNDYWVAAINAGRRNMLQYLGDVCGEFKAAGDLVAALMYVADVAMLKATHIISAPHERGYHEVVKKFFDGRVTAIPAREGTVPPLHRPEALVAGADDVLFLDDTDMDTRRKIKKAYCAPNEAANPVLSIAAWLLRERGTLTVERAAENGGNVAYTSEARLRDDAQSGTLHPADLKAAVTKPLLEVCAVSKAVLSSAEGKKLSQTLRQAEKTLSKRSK
In words: Trypanosoma cruzi tyrosyl tRNA synthetase (TcYRS) _High Tyrosine SOP. Note: in the data most compounds retested in dose-response had high values. To be noted: 30 µM. In kind it is functional.

Experiment [7] addresses T4, Tyrosyl-tRNA synthetase, putative (Trypanosoma cruzi (strain CL Brener)). In words: Trypanosoma cruzi tyrosyl tRNA synthetase (TcYRS) SOP. In kind it is functional. To be noted: 30 µM.
In experiment [8] the target is Chromo domain-containing protein 1 (Saccharomyces cerevisiae (strain ATCC 204508 / S288c) (Baker's yeast)) (UniProt P32657). In words: ScCHD-1 Enzyme Inhibition Assay. Note: in the data most compounds retested in dose-response had high values. In kind it is functional. The following applies: 30 µM.
Chromo domain-containing protein 1 (Saccharomyces cerevisiae (strain ATCC 204508 / S288c) (Baker's yeast)), sequence (P32657 whole entry, the tested form may be a part): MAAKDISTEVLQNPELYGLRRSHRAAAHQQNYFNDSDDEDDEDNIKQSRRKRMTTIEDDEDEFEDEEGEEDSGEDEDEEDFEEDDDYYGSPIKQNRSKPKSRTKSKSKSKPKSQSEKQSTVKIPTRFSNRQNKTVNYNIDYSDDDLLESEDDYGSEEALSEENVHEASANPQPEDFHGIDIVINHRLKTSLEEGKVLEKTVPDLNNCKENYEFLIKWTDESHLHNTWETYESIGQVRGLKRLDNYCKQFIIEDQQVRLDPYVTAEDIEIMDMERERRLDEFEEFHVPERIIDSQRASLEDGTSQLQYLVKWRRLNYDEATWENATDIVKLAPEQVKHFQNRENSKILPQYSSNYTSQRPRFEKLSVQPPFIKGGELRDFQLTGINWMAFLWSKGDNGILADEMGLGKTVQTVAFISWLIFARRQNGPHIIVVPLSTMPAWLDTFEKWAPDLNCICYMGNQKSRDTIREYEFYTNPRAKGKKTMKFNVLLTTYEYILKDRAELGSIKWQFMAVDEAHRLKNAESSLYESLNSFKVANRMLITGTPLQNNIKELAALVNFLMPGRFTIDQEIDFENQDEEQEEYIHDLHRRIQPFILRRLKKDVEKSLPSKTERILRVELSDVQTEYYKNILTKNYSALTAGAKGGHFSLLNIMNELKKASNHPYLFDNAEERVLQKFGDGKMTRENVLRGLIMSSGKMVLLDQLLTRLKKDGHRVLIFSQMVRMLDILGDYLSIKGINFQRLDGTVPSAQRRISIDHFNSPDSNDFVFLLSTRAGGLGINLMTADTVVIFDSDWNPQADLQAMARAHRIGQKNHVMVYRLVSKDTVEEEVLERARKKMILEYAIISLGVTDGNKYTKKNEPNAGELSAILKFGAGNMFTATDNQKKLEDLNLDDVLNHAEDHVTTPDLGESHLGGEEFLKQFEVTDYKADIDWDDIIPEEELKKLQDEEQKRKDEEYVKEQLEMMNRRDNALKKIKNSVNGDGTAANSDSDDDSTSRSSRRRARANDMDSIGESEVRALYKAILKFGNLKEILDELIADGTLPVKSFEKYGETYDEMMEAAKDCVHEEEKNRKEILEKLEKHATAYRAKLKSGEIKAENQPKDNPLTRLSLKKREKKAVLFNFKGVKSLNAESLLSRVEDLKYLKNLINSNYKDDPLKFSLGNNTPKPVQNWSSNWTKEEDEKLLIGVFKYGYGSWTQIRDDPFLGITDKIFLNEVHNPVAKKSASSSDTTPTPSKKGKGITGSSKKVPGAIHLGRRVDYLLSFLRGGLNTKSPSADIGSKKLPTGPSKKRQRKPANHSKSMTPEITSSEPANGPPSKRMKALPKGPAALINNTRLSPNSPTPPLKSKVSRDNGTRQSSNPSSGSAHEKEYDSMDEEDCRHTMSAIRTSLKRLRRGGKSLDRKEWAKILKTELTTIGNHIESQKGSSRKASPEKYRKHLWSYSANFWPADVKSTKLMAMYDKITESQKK

Sialic acid-binding Ig-like lectin 9 (Homo sapiens), sequence (Q9Y336 whole entry): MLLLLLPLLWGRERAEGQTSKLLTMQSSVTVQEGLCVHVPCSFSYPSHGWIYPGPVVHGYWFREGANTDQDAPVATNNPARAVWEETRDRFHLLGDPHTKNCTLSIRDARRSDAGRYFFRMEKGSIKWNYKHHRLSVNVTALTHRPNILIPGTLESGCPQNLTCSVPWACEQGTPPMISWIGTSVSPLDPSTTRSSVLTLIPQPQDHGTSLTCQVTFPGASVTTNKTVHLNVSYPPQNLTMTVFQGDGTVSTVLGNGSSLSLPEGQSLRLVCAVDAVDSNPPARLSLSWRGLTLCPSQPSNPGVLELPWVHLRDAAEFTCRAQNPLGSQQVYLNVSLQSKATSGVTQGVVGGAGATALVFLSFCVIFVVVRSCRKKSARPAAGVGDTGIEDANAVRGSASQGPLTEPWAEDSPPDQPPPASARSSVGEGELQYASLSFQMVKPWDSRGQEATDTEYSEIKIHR
Protein translocase subunit SecA (Escherichia coli (strain K12)), sequence (P10408 whole entry): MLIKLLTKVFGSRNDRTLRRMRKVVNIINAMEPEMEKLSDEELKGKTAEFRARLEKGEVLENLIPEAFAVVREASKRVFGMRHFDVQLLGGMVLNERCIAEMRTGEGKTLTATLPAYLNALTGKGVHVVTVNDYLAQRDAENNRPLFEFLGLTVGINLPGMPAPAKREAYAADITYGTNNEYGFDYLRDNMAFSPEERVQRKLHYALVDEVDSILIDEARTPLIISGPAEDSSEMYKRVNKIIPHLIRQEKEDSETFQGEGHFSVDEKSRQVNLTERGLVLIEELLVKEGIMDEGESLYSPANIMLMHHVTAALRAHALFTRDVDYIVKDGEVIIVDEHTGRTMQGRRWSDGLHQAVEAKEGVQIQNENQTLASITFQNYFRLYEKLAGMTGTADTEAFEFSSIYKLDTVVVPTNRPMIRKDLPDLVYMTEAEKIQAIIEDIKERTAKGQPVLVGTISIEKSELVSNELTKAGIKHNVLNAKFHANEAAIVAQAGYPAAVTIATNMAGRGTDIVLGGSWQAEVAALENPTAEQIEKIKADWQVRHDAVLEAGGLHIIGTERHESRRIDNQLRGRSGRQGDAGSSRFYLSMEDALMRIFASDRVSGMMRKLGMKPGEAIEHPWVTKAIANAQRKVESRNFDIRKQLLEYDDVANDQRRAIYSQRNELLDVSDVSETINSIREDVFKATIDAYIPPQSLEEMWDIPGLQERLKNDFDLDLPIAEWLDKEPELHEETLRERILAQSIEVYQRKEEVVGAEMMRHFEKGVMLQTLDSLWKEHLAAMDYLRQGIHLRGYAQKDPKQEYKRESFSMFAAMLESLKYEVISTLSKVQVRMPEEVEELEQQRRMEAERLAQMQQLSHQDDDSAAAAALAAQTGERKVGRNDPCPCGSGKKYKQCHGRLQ

Regarding `Cc1ncc(-c2ccnc(N3CCCCCC3)n2)c(-c2cccnc2)n1`, the Percent Effect is -0.407% in [1]; 10.7% in experiment [2]; 0.168% in experiment [3]; -8.03% with Trypanosoma cruzi; 3.1% in [4]; 8.74% in experiment [5]. Also, the Percent Effect in the experiment filed under Homo sapiens is 21.1%; in experiment [6] it was 1.58%; in [7], 12.8%; in experiment [8] it was -11.6%.

In the case of `Cc1nc(CNCC2CN(C)CCO2)cs1` (stereo not given), the Percent Effect in [1] was -4.87%; in experiment [2], 18.2%; in [3], 4.98%; in the experiment with Trypanosoma cruzi, 3.73%; in experiment [4], -3.89%; in experiment [5], 1.05%. In addition, the Percent Effect is -7.33% in the experiment listed under Homo sapiens, 1.96% in [6], 21.2% in [7] and -11.4% in experiment [8].

As to `CCc1nc(C2CCCN2C(=O)c2ccc3c(c2)nc(C)n3C)no1` (stereo not given), the Percent Effect in [1] is -0.423%; in experiment [2], -2.67%; in experiment [3], 4.72%; in the experiment with Trypanosoma cruzi, -2.41%; in experiment [4] it was 1.77%; in experiment [5], 3.31%. In addition, the Percent Effect was 7.34% in the experiment filed under Homo sapiens, 1.58% in [6], 0% in experiment [7] and -6.99% in [8].

With `CCn1c(Cn2cncn2)nnc1C1CCN(Cc2ccc(C)o2)CC1`, the Percent Effect in experiment [1] is -6.62%; in [2], 5.41%; in experiment [3], 5.22%; with Trypanosoma cruzi, 3.78%; in experiment [4], 2.45%; in [5], 9.07%. For the same compound, the Percent Effect in the experiment listed under Homo sapiens was 5.52%; in experiment [6] it was 4.79%; in experiment [7] it was 14.6%; in [8] it was -3.96%.

Consider `CNC(=O)N1C[C@H]2C[C@H](C(=O)Nc3ccccc3)[C@@H](C1)O2`, for which the Percent Effect in [1] was -6.94%; in experiment [2] it was -35.1%; in [3] it was 1.87%; in the experiment on Trypanosoma cruzi, 0.0974%; in experiment [4] it was -3.24%; in experiment [5], 11.7%. In addition, the Percent Effect is 1.26% in the experiment filed under Homo sapiens, 4.74% in [6], 10.3% in [7] and 13.9% in experiment [8].

As for `CCCc1n[nH]cc1C(=O)N1CCC(c2nccn2CCOC)CC1`, the Percent Effect in experiment [1] is -7.31%; in experiment [2], 16.2%; in experiment [3], 21.9%; in the experiment on Trypanosoma cruzi, 8.44%; in [4] it was 20.6%; in [5], 7.19%. Besides, the Percent Effect amounted to 11% in the experiment filed under Homo sapiens, 5.85% in experiment [6], 12.2% in [7] and 20.9% in [8].

With `Cc1cnc(N2CCC3(CCN(CC4CC4)C3=O)CC2)nc1`, the Percent Effect in experiment [1] is -0.786%; in experiment [2], 16.9%; in [3], -3.91%; in the experiment with Trypanosoma cruzi, -4.13%; in [4], 3.65%; in experiment [5], 8.84%. The Percent Effect in the experiment listed under Homo sapiens was 17.8%; in [6], 8.7%; in experiment [7], 12.5%; in [8] it was -11.4%.

Turning to `CC(C)N(C)C(=O)CN1CCCC(c2ccc(C(=O)O)cc2)C1` (stereo not given), the Percent Effect was -2.28% in experiment [1]; 18.9% in experiment [2]; -0.275% in [3]; 0.485% with Trypanosoma cruzi; -66.1% in experiment [4]; 12.3% in experiment [5]. Moreover, the Percent Effect in the experiment listed under Homo sapiens is 29.1%; in experiment [6], 5.85%; in experiment [7], 19.5%; in experiment [8], -6.15%.

Take `COc1cccc(CNc2cnn(C)c(=O)c2Cl)c1`: the Percent Effect in [1] was -6.48%; in [2] it was 0%; in [3] it was 3.58%; with Trypanosoma cruzi, -1.21%; in [4], 6.65%; in experiment [5], 3.48%. Further, the Percent Effect was 55.5% in the experiment listed under Homo sapiens, 2.63% in [6], 5.13% in experiment [7] and -5.75% in [8].

Regarding `COc1ccc(CNCc2ccnc(N3CCCCC3)c2)cc1OC`, the Percent Effect in experiment [1] was -2.73%; in experiment [2], -2.56%; in experiment [3], 3.59%; with Trypanosoma cruzi it was 4.22%; in experiment [4], 2.87%; in experiment [5], -1.62%. Besides, the Percent Effect is 25.8% in the experiment listed under Homo sapiens, 3.35% in experiment [6], 1.21% in experiment [7] and -2.92% in [8].

For `CCc1nc(C2CCCN2CCn2cncn2)no1` (stereo not given), the Percent Effect in experiment [1] was -1.22%; in experiment [2], 5.2%; in [3], 7.59%; in the experiment on Trypanosoma cruzi, -0.187%; in experiment [4] it was 3.07%; in [5], 3.86%. The Percent Effect in the experiment filed under Homo sapiens is 1.29%; in [6] it was 1.96%; in [7], 7.06%; in experiment [8], -4.93%.
